# Active and inactive are the calls of the source. Rule for the calls: active = hit-call score of the fitted dose curve at least 0.9, where 1 is the maximum; inactive = score below 0.9.
# Experiments:
# [1] = IUF_NPC1b_proliferation_BrdU_72hr: Leibniz Research Institute for Environmental Medicine (IUF) 72-hour Neural Progenitor Cell Bromodeoxyuridine (BrdU) Proliferation Assay (NPC1b) (AID 2284207)
# Experimental: IUF_NPC1 is a cell-based, multiplexed assay that uses hNPC, a human primary neural progenitor cells, with measurements taken at 72 hours after chemical dosing in a 96-well plate. Human neural progenitor cells (hNPC) are generated from human fetal brain cortex at gestational week (GW) 16-19. Grown in suspension culture and under proliferative conditions (proliferation media and growth factors), these cells represent neural progenitor cell proliferation. In the NPC1 assay, hNPC's are exposed to the test compound for 72h. Cell proliferation is assessed as an increase in sphere area using automated phase contrast imaging and as incorporation of Bromodeoxyuridine (BrdU) during DNA synthesis using a luminescence-based cell proliferation ELISA. In parallel, the cell viability is assessed using an alamar blue viability assay and the cytotoxicity using a lactate dehydrogenase dependent membrane integrity assay.IUF_NPC1b_proliferation_BrdU_72hr is one of 4 assay components measured from the IUF_NPC1 assay. It is designed to measure cell proliferation as assessed by the incorporation of Bromodeoxyuridine (BrdU) in the last 16 h of a 72 h compound exposure using a luminescence-based cell proliferation ELISA.Data from the IUF_NPC1b_proliferation_BrdU component was analyzed at the endpoint IUF_NPC1b_proliferation_BrdU in the positive analysis fitting direction relative to DMSO as the negative control and baseline of activity. Using a type of growth reporter, gain or loss-of-signal activity can be used to understand cell proliferation effects.
# After the cell expansion period, the cells are cultured for up to four weeks in which they are passaged every week. Between one to three days after passaging, depending on the size chosen for passaging, spheres at a size of 0.3 mm are used in the assay. For the assessment of neural progenitor cell proliferation, the spheres are plated in poly-Hema coated 96-well U-bottom plates filled with proliferation medium containing growth factors (EGF and FGF). One 0.25 - 0.35 mm big sphere is plated in the middle of each well. Within 3 days NPCs proliferate and grow in size. Cultivation during the test method is performed at 37C and 5% CO2 at a pH of 7.2-7.6. As a positive control, spheres are cultivated in the absence of growth factors (EGF and FGF), which dramatically reduces proliferation. Exposure starts on the plating day (day 0) and is continued over three days, without chemical renewal, until the experiment is terminated. The assay is terminated by the assessment of cell viability, cytotoxicity, and proliferation by BrdU. All endpoints are generated from the same experimental run and from each well/sphere in the 96-well plate.
# [2] = IUF_NPC1a_proliferation_area_72hr: Leibniz Research Institute for Environmental Medicine (IUF) 72-hour Neural Progenitor Cell Proliferation Area Assay (NPC1a) (AID 2284208)
# Summary of the method: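 Measured in 3D suspension: each well held one primary hNPC sphere grown with EGF and FGF at pH 7.2-7.6. Compound stayed on for 72 h, then area was imaged; spheres lacking growth factors defined reduced proliferation.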
# [3] = IUF_NPC1_viability_72hr: Viability Assessment at 72 hours in the Leibniz Research Institute for Environmental Medicine (IUF) Neural Progenitor Cell Proliferation Assay (NPC1) (AID 2284209)
# Summary of the method: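 Single spheres (0.25-0.35 mm) of human fetal cortex-derived neural progenitor cells were grown in proliferation medium with EGF and FGF at 37C and 5% CO2. They were exposed for 72 h without renewal, and viability was read by alamar blue resorufin fluorescence.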
# [4] = CCTE_Mundy_HCI_Cortical_Synap_Neur_Matur_NeuriteSpotCountPerNeuriteLength: CCTE's Synaptogenesis and Neurite Maturation Assay in rat cortical cells for Neurite Spot Count per Neurite Length, Mundy Lab (AID 2284210)
# Summary of the method: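 Primary rat cortical neurons, compound exposure DIV 7–12, 288.33 h endpoint. Hoechst, anti-MAP2 and anti-synaptophysin labelling; neurite-associated puncta per neurite length scored by automated imaging relative to DMSO controls.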
# [5] = CCTE_Mundy_HCI_Cortical_NOG_NeuriteLength: CCTE's Neurite Outgrowth Assay in rat cortical cells for Neurite Length, Mundy Lab (AID 2284213);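 for AC50: neurites imaged about 48 to 50 h after chemical exposure began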
# Summary of the method: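 Neurite length was read by high-content imaging of βIII-tubulin-labelled neurites in rat primary cortical cultures. Activity was fitted relative to DMSO.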
# [6] = CCTE_Mundy_HCI_Cortical_Synap_Neur_Matur_NeuriteLength: CCTE's Synaptogenesis and Neurite Maturation Assay in rat cortical cells for Neurite Length, Mundy Lab (AID 2284214)
# Summary of the method: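 Rat primary cortical cultures, AraC added DIV 5, dosed DIV 7 through DIV 12 […]. Fixed, MAP2/synaptophysin immunostained with Hoechst; neurite length by high-content imaging, fitted in positive direction versus DMSO.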
# [7] = CCTE_Mundy_HCI_Cortical_Synap_Neur_Matur_BPCount: CCTE's Synaptogenesis and Neurite Maturation Assay in rat cortical cells for Branch Point Count, Mundy Lab (AID 2284211)
# Summary of the method: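 Rat primary cortical cultures, AraC added DIV 5; chemicals dosed DIV 7 through DIV 12. Fixed cells stained for MAP2, synaptophysin and Hoechst; neurite branch points counted by automated high-content imaging, fitted relative to DMSO.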
# [8] = CCTE_Mundy_HCI_Cortical_NOG_NeuriteCount: CCTE's Neurite Outgrowth Assay in rat cortical cells for Neurite Count, Mundy Lab (AID 2284212);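 note: cells fixed about two days after chemical exposure began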
# Summary of the method: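 Neurite number per cell from high-content imaging of betaIII-tubulin immunostaining, with Hoechst nuclear counterstain.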
# [9] = UKN2_HCS_IMR90_neural_migration: University of Konstanz (UKN) Leist Lab Neural Crest Cell Migration Assay in human induced IMR90 Pluripotent Stem Cells (UKN2) (AID 2284204); settings: actives raise or lower the signal
# Experimental: UKN2_HCS_IMR90 is a cell-based, multiplexed-readout assay screening for neural crest cell migration and cell viability that uses IMR90 (neural crest cells differentiated from iPSC), a human embryo cell line, with measurements taken at […] after chemical dosing in a microplate: 96-well plate. UKN2, also known as cMINC, is an assay that uses IMR90 cells (neural crest cells differentiated from iPSC) as a model of neural crest cell migration. 24 hr after cell seeding, cell migration was initiated and proceeded for 24 hr. Then, chemical was applied, and after 24 hr of exposure migration and viability were assessed using high-content imaging of cells stained with calcein-AM and Hoechst H-33342.UKN2_HCS_IMR90_neural_migration is an assay component measured from the UKN2_HCS_IMR90 assay. It is designed to make measurements of neural crest cell migration, a form of morphology reporter, as detected with Fluorescence intensity signals by HCS Fluorescent Imaging.The assay endpoint UKN2_HCS_IMR90_neural_migration was analyzed with bidirectional fitting relative to DMSO as the negative control and baseline of activity. Using a type of morphology reporter, gain or loss-of-signal activity can be used to understand developmental effects. To generalize the intended target to other relatable targets, this assay endpoint is annotated to the neurodevelopment intended target family, where the subfamily is neural crest cell migration.
# The wells are coated with PLO/laminin/fibronectin. Then, silicone stoppers are placed into the wells of a 96-well plate. Cells are seeded around the stoppers and allowed to attach for 24 hours. Day 0: The silicone stoppers are removed and the medium is replaced with pre-warmed, fresh N2-S medium containing the cytokines EGF and FGF. Cells are allowed to migrate into the cell free area. Day 1: 25 ul of the 5x concentrated toxicants are added to the wells. The cells plus toxicants are incubated for 24 h. Day 2: Cells are stained with calcein-AM and Hoechst (H-33342) for 30 min before imaging with a high content imaging microscope. Quantification of migration and viability is done by high content imaging analysis.
# [10] = UKN4_HCS_LUHMES_neurite_outgrowth: University of Konstanz (UKN) Leist Lab Neurite Outgrowth Assay in human LUHMES cells (UKN4) (AID 2284206); settings: actives raise or lower the signal
# Summary of the method: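 Human LUHMES neuronal precursors, differentiated 2 days then replated without cAMP and GDNF, exposed to compounds for 24 h. Neurite area imaged by high-content microscopy after calcein-AM live staining; Hoechst H-33342 for viability; bidirectional fit versus DMSO.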
smiles,measurement,setting,value
CC(C)(c1ccc(O)cc1)c1ccc(O)cc1,AC50,[1],4.92 µM (active)
same,outcome,[2],inactive
same,outcome,[3],inactive
same,outcome,[4],inactive
same,outcome,[5],inactive
same,AC50,[6],50 µM (active)
O=C(O)c1ccccc1,outcome,[1],inactive
same,outcome,[2],inactive
same,outcome,[3],inactive
same,outcome,[4],inactive
same,outcome,[7],inactive
same,outcome,[8],inactive
same,outcome,[5],inactive
same,outcome,[6],inactive
CSC(=O)c1cccc2nnsc12,AC50,[1],0.796 µM (active)
same,outcome,[2],inactive
same,outcome,[3],inactive
same,outcome,[4],inactive
same,outcome,[7],inactive
same,outcome,[8],inactive
same,outcome,[5],inactive
same,outcome,[6],inactive
CCN(CC)C(=O)c1cccc(C)c1,outcome,[9],inactive
same,AC50,[1],92.7 µM (active)
same,outcome,[2],inactive
same,outcome,[3],inactive
same,outcome,[4],inactive
same,outcome,[7],inactive
same,outcome,[8],inactive
same,outcome,[5],inactive
same,outcome,[6],inactive
Cc1nn(C)c(Oc2ccccc2)c1C=NOCc1ccc(C(=O)OC(C)(C)C)cc1,AC50,[9],6.55 µM (active)
same,AC50,[1],5.15 µM (active)
same,AC50,[2],0.0215 µM (active)
same,outcome,[3],inactive
same,AC50,[4],0.00339 µM (active)
same,AC50,[7],0.00291 µM (active)
same,AC50,[8],0.0196 µM (active)
same,AC50,[5],0.0155 µM (active)
same,AC50,[6],0.00265 µM (active)
CC1(C)C(C=C(Cl)Cl)C1C(=O)OCc1cccc(Oc2ccccc2)c1 (stereo not drawn),outcome,[4],inactive
same,AC50,[7],8.52 µM (active)
same,AC50,[8],78.2 µM (active)
same,AC50,[5],83.7 µM (active)
same,AC50,[6],8.65 µM (active)
CCCN(CCC)C(=O)SCC,outcome,[9],inactive
same,outcome,[1],inactive
same,outcome,[2],inactive
same,outcome,[3],inactive
same,outcome,[4],inactive
same,outcome,[7],inactive
same,outcome,[5],inactive
same,outcome,[6],inactive
S=C([S-])NCCNC(=S)[S-].[Mn+2],AC50,[9],14.2 µM (active)
same,AC50,[10],2.16 µM (active)
same,outcome,[1],inactive
same,outcome,[2],inactive
same,outcome,[3],inactive
same,outcome,[4],inactive
same,outcome,[5],inactive
same,outcome,[6],inactive
S=C(S)NCCNC(=S)S.[Mn+2].[S-]C([S-])=NCCN=C([S-])[S-].[Zn+2],outcome,[1],inactive
same,outcome,[2],inactive
same,outcome,[3],inactive
same,outcome,[4],inactive
same,outcome,[7],inactive
same,outcome,[8],inactive
same,outcome,[5],inactive
same,outcome,[6],inactive
C#CCOC(=O)[C@@H](C)Oc1ccc(Oc2ncc(Cl)cc2F)cc1,outcome,[9],inactive
same,outcome,[1],inactive
same,AC50,[2],26.6 µM (active)
same,outcome,[3],inactive
same,outcome,[4],inactive
same,outcome,[7],inactive
same,outcome,[8],inactive
same,outcome,[5],inactive
same,outcome,[6],inactive

# Source: PubChem BioAssay (EPA / NIEHS)
